From PubChem BioAssay (Tox21)
Records with an inconclusive call do not appear. Calls of active or inactive are those of the source. Unless noted, calls come from the whole dose curve.

What was measured:
[1] = qHTS assay to identify small molecule agonists of the vitamin D receptor (VDR) signaling pathway - cell viability counter screen (AID 743224; active = well fitted curve in the direction sought with a large enough effect in the repeat runs; an effect the other way counts as inactive or inconclusive; note: series mostly up to about 63 µM; nearly all actives have a fitted effect of over 50% in size)
Method in brief: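 CellTiter-Glo viability readout on VDR-bla cells, measured after 16 h of compound treatment at 37C in the same wells.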

[2] = qHTS assay to identify small molecule antagonists of the vitamin D receptor (VDR) signaling pathway - cell viability counter screen (AID 743225; active = well fitted curve in the direction sought with a large enough effect in the repeat runs; an effect the other way counts as inactive or inconclusive; note: nearly all actives have a fitted effect of over 50% in size)
Method in brief: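 Cytotoxicity counter screen read by CellTiter-Glo luminescence (30 min, room temperature) in the same wells as the VDR-bla antagonist readout. HEK 293T VDR-UAS-bla cells had 16 h at 37C with compound and 3 nM (final) 1-alpha,25-dihydroxyvitamin D3, then 2 h with FRET substrate.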

[3] = qHTS assay to identify small molecule agonists of the endoplasmic reticulum stress response signaling pathway (AID 1159516; active = well fitted activation curve with a large enough effect in the signal ratio in the repeat runs, not every such curve was filed as active; the % refers to the signal ratio)
Method in brief: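 Fluorescence at 460 and 530 nm (405 nm excitation) reports beta-lactamase from an ER stress response element in HeLa cells treated 5 hr at 37 C.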

[4] = qHTS assay to identify small molecule agonists of the endoplasmic reticulum stress response signaling pathway - cell viability counter screen (AID 1159517); note: series mostly up to about 61 µM; nearly all actives have a fitted effect of over 50% in size
Method in brief: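 After overnight attachment, ESRE-bla HeLa cells were treated with Tox21 library compounds for 5 hr. CellTiter-Glo luminescence, read 30 min post-addition at room temperature, reported viability.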

[5] = qHTS assay to identify small molecule antagonists of the retinoid-related orphan receptor gamma (ROR-gamma) signaling pathway - cell viability counter screen (AID 1159520; active = well fitted curve in the direction sought with a large enough effect in the repeat runs; an effect the other way counts as inactive or inconclusive; note: nearly all actives have a fitted effect of over 50% in size)
Method in brief: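 Cytotoxicity was read from cellular ATP (CellTiter-Glo luminescence) after 16 hr at 37 C with 1 uM doxycycline induction. The inducer was added 2 hr after compound transfer to Tet-on ROR gamma CHO cells.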

[6] = molecular target: Nuclear receptor ROR-gamma (Homo sapiens) (UniProt P51449); test: qHTS assay to identify small molecule antagonists of the retinoid-related orphan receptor gamma (ROR-gamma) signaling pathway (AID 1159521; active = well fitted curve in the direction sought with a large enough effect in the repeat runs; an effect the other way counts as inactive or inconclusive)
Method in brief: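 Antagonist read-out: drop in luminescence (ONE-Glo) from an RORE-LUC reporter in CHO cells with doxycycline-inducible ROR-gamma; 2 hr compound pretreatment, 1 uM doxycycline, 16 hr incubation at 37 C.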

[7] = qHTS assay to identify small molecule agonists of the AP-1 signaling pathway - cell viability counter screen (AID 1159525); note: nearly all actives have a fitted effect of over 55% in size
Method in brief: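 Intracellular ATP by Cell Titer Glo luminescence (30 min, RT) in the same ME-180 AP-1-bla wells after the 5 h compound exposure at 37 °C. Normalised to tetra n-octyl ammonium bromide and DMSO controls.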

[8] = qHTS assay to identify small molecule agonists of the AP-1 signaling pathway (AID 1159526)
[9] = molecular target: Retinoic acid receptor RXR-alpha (Homo sapiens) (UniProt P19793); test: qHTS assay to identify small molecule agonists of the RXR signaling pathway (AID 1159527); note: nearly all actives have a fitted effect of over 35% in size
Chain of Retinoic acid receptor RXR-alpha (Homo sapiens) (P19793 whole entry, looked up): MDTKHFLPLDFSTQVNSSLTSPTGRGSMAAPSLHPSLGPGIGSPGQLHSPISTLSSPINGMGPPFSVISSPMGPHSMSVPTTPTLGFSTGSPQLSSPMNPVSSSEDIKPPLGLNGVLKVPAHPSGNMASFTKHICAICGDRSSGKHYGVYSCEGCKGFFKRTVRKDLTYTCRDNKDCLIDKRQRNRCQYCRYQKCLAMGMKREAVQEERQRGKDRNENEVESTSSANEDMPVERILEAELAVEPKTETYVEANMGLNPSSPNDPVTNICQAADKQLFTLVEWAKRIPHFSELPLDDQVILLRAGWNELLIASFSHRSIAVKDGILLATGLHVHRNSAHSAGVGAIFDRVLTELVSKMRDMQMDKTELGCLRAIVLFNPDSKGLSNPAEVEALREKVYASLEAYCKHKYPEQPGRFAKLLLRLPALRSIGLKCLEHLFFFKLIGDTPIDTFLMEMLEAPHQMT
Method in brief: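 Agonist-mode beta-lactamase reporter assay: HEK 293T RXR-alpha-UAS-bla cells treated 16 hr at 37 C with compounds, 9-cis retinoic acid as positive control. LiveBLAzer FRET substrate, 405 nm excitation, 460/530 nm emission.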

Measured: Potency

CC(=O)CC(=O)N(C)C
inactive: all assays above

O=[N+]([O-])c1cc(C(F)(F)F)ccc1Cl
not listed: [6]
inactive: all other assays above

CC(=O)c1nccs1
not listed: [2]
inactive: all other assays above

COc1c(Cl)ccc(Cl)c1C(=O)O
not listed: [2]
inactive: all other assays above

CCCCCCC(=O)O
inactive: all assays above
